Where “and” joins values, the source holds several entries; their conditions need not be identical. Equal values may be shown once. Records with an inconclusive call do not appear. Where a structure was tested more than once in an assay, its records may differ in their call. Calls of active or inactive are those of the source. Unless noted, the call rests on the fitted dose curve; in most records, active means well fitted curve in the direction sought with a large enough effect in the repeat runs; inconclusive means weak or mixed curves; inactive means no such curve, though single readings can be large; an effect the other way counts as inactive or inconclusive.

A short description of assay [1]: qHTS assay to identify small molecule agonists of the hypoxia (HIF-1) signaling pathway - cell viability counter screen (AID 1224844; calls by dose curve; further: nearly all actives have a fitted effect of over 50% in size). The method, boiled down: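 HRE-bla ME-180 cells, 2,000/well in 0.5% dialyzed FBS medium, treated 17 h at 37C with compounds. Viability read in the same wells as the bla reporter, by CellTiter-Glo luminescence after 30 min at room temperature.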
For orientation: In qHTS, concentration-response curves come from the screen itself.

A short description of assay [2]: qHTS assay to identify small molecule agonists of H2AX (AID 1224845; active means well fitted activation curve with a large enough effect in the signal ratio in the repeat runs, not every such curve was filed as active; the % refers to the signal ratio). Summed up: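 Phospho-H2AX Ser139 measured by HTRF (ex 320 nm; em 665 and 620 nm) after 24 hr antibody incubation. Compounds, 15 concentrations, 0.76% DMSO, were applied to CHO-K1 cells for 3hr at 37C before lysis.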
Assay [3] can be described thus: qHTS assay to identify small molecule agonists of the hypoxia (HIF-1) signaling pathway (AID 1224846; active means well fitted activation curve with a large enough effect in the signal ratio in the repeat runs, not every such curve was filed as active; the % refers to the signal ratio). The method, boiled down:
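HRE-bla ME-180 beta-lactamase reporter cells in medium with 0.5% dialyzed FBS, pre-incubated 5 h then exposed to compounds 17 h at 37C, 5% CO2; reporter induction read with CCF4-AM FRET substrate.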

Assay [4] in a line: qHTS assay to identify small molecule agonists of H2AX - cell viability counter screen (AID 1224847; calls by dose curve; further: top concentration of the series differs between compounds; nearly all actives have a fitted effect of over 30% in size). The method, boiled down: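 Wild-type CHO-K1 cells (10% FBS medium) were plated overnight at 37C, exposed to compounds at 15 concentrations for 3 hr at 37C (0.76% DMSO final), and viability was read as CellTiter-Glo luminescence after 30 min at room temperature.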
The nature of assay [5]: qHTS assay to identify small molecule agonists of the estrogen related receptor (ERR) signaling pathway from Tox21 library (AID 1224849; calls by dose curve; further: nearly all actives have a fitted effect of over 15% in size). Summed up:
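ERR reporter cells (NTP line) pre-incubated 6 hours at 37 C, then exposed to compounds for 18 hours at 37 C. ONE-Glo luciferase luminescence was read after 30 minutes at room temperature.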

The nature of assay [6]: qHTS RealTime-Glo MT Cell Viability Assay in HepG2 cells - 24 hour (AID 1224867). Further: nearly all actives have a fitted effect of over 50% in size. Summed up: (§1)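 qHTS, HepG2, 600 cells/well, RealTime-Glo (NanoLuc + prosubstrate) added with cells; 5 h preincubation; DMSO compound addition; 37 C; luminescence at 0/8/16/24/32/40 h.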
Assay [7] in a line: qHTS RealTime-Glo MT Cell Viability Assay in HEK293 cells - 32 hour (AID 1224868). Further: nearly all actives have a fitted effect of over 50% in size. Further: potency means the concentration at half of the fitted maximal effect. Summed up: (§2)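 Assay medium contained NanoLuc luciferase plus cell-permeant prosubstrate, added with HEK293 cells at 600 cells/well. After 5 h at 37 C/5% CO2 compounds were added; plates stayed at 37 C for 40 h with serial luminescence reads.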
Assay [8] is described as follows: A CellTox Green Cytotoxicity Assay to monitor cytotoxicity in HEK293 cells - 0 hour (AID 1224869). Further: nearly all actives have a fitted effect of over 50% in size. The method, boiled down:
(§3)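 HEK293 cells, 600/well, were preincubated 5 hours and then exposed to compounds at 37 C for up to 40 hours. A cell-impermeant cyanine dye staining dead-cell DNA was read by fluorescence at 0, 8, 16, 24, 32 and 40 h time points.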

The nature of assay [9]: qHTS RealTime-Glo MT Cell Viability Assay in HepG2 cells - 40 hour (AID 1224870). Further: nearly all actives have a fitted effect of over 50% in size. The method, boiled down: (§4)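 Real-time viability: cells seeded at 600 per well together with NanoLuc and cell-permeant prosubstrate, compounds added after 5 h incubation. Luminescence tracked at 0, 8, 16, 24, 32 and 40 h of exposure.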
Assay [10] can be described thus: A CellTox Green Cytotoxicity Assay to monitor cytotoxicity in HEK293 cells - 40 hour (AID 1224871). Further: nearly all actives have a fitted effect of over 45% in size. The method, boiled down: as §3
Assay [11] is described as follows: qHTS RealTime-Glo MT Cell Viability Assay in HEK293 cells - 16 hour (AID 1224872). Further: nearly all actives have a fitted effect of over 50% in size. Further: potency means the concentration at half of the fitted maximal effect. The method, boiled down:
as §2

The nature of assay [12]: qHTS RealTime-Glo MT Cell Viability Assay in HepG2 cells - 8 hour (AID 1224873). Further: nearly all actives have a fitted effect of over 55% in size. The method, boiled down:
as §4

The nature of assay [13]: qHTS RealTime-Glo MT Cell Viability Assay in HEK293 cells - 40 hour (AID 1224874). Further: nearly all actives have a fitted effect of over 50% in size. Further: potency means the concentration at half of the fitted maximal effect. The conditions noted are these: RealTime-Glo luminescence; max response: stronger effect = lower value. Summed up: (§5)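 600 cells/well were plated with the nonlytic NanoLuc/prosubstrate reagent, pre-incubated 5 h, then given 23 nL of compound in DMSO. Incubation at 37 C for 40 h, with luminescence from viable-cell-reduced substrate read repeatedly from 0 h.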

Assay [14] can be described thus: A CellTox Green Cytotoxicity Assay to monitor cytotoxicity in HEK293 cells - 24 hour (AID 1224875). Further: series mostly up to about 77 µM; nearly all actives have a fitted effect of over 45% in size. Summed up:
as §3

A short description of assay [15]: A CellTox Green Cytotoxicity Assay to monitor cytotoxicity in HepG2 cells - 16 hour (AID 1224876). Further: nearly all actives have a fitted effect of over 45% in size. The method, boiled down:
(§6)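 HepG2 cells, 600/well, preincubated 5 h with CellTox Green dye, then exposed to Tox21 compounds in DMSO at 37 C for up to 40 h. Dead-cell DNA fluorescence read at the indicated time point.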

The nature of assay [16]: qHTS RealTime-Glo MT Cell Viability Assay in HepG2 cells - 32 hour (AID 1224877). Further: nearly all actives have a fitted effect of over 55% in size. The method, boiled down:
as §1

A short description of assay [17]: A CellTox Green Cytotoxicity Assay to monitor cytotoxicity in HepG2 cells - 24 hour (AID 1224878). Further: nearly all actives have a fitted effect of over 45% in size. The method, boiled down: as §6
Assay [18] is described as follows: A CellTox Green Cytotoxicity Assay to monitor cytotoxicity in HepG2 cells - 40 hour (AID 1224879). Further: nearly all actives have a fitted effect of over 40% in size. Summed up:
as §6

Assay [19] is described as follows: qHTS RealTime-Glo MT Cell Viability Assay in HEK293 cells - 0 hour (AID 1224880). The method, boiled down:
as §5
On the % scale 0 is the no-effect control and ±100 the full control effect.

`C=CC(=O)OCCC(=O)O`: the call in assay [1], in assay [2], in [3], in assay [4], in [5] and in [8] was inactive. Moreover, the call in assay [9], in assay [15], in assay [16] and in assay [19] was inactive. Also, the Potency result in assay [6], in assay [7], in assay [10], in assay [11], in assay [12] and in [14] was “inactive” in each case. Besides, the Potency entry in [17] and in assay [18] was “inactive” each time. In addition, the max response in [13] was -1.71% (inactive) and -0.811% (inactive).
In the case of `CCCCCCCCCCCCCCCC(=O)OC(C)C`, the molecule was classed as inactive in assay [1], in assay [2], in assay [3], in [4], in [8] and in assay [9]. The call in [15], in [16] and in [19] was inactive. Also, the Potency result in assay [6], in assay [7], in [10], in [11], in [12] and in [14] was “inactive” throughout. The Potency entry in [17] and in assay [18] was “inactive” throughout.
For `CCCCCCCCCCCC(=O)OC`, the outcome in assay [1], in [2], in [3], in [4], in assay [8] and in assay [9] was inactive. The outcome in assay [15], in assay [16] and in assay [19] was inactive. Moreover, the Potency entry in [6], in [7], in [10], in assay [11], in [12] and in assay [14] was “inactive” each time. Further, the Potency result in assay [17] and in [18] was “inactive” throughout.
Regarding `O=C1c2ccccc2CCc2ccccc21`, the molecule was called inactive in [1], in assay [3], in [4], in assay [5], in [9] and in assay [15]. Besides, the outcome in assay [16] and in assay [19] was inactive. The Potency entry in [6], in assay [7], in assay [10], in assay [11], in assay [12] and in [14] was “inactive” each time. In addition, the Potency result in assay [17] and in [18] was “inactive” each time. Besides, the max response in assay [13] is -14.3% (inactive) and 0.842% (inactive).
For the molecule `CC(=O)OCCOC(C)=O`, the molecule was classed as inactive in assay [1], in assay [2], in assay [3], in assay [4], in [8] and in assay [9]. Moreover, the molecule was called inactive in assay [15], in assay [16] and in assay [19]. Moreover, the Potency entry in assay [6], in [10], in assay [11], in assay [12], in [14] and in assay [17] was “inactive” in each case. Besides, the Potency entry in assay [18] was “inactive”. For the same molecule, the max response in assay [13] was -0.882% (inactive) and 2.01% (inactive).
As for `CC(C)CCCCCCCOC(=O)CCCCC(=O)OCCCCCCCC(C)C`, the outcome in assay [1], in [2], in [3], in assay [4], in assay [8] and in assay [9] was inactive. The call in [15], in assay [16] and in assay [19] was inactive. The Potency result in [6], in [7], in assay [10], in assay [11], in assay [12] and in assay [14] was “inactive” in each case. Further, the Potency entry in assay [17] and in assay [18] was “inactive” throughout.
As for `COc1ccc(N)c(C)c1`, the molecule was classed as inactive in assay [1], in assay [2], in [3], in assay [4], in [9] and in assay [15]. Besides, the molecule was classed as inactive in assay [16] and in [19]. In addition, the Potency result in assay [6], in assay [7], in [10], in assay [11], in [12] and in [14] was “inactive” throughout. The Potency result in assay [17] and in [18] was “inactive” throughout. The max response in assay [13] was 9.17% (inactive) and 3.97% (inactive).
With `CCO[Si](CCC#N)(OCC)OCC`, the molecule was classed as inactive in assay [1], in assay [2], in assay [3], in assay [4], in [9] and in [15]. The molecule was called inactive in assay [16] and in [19]. Also, the Potency result in assay [6], in [7], in [10], in assay [11], in assay [12] and in assay [14] was “inactive” throughout. Also, the Potency entry in assay [17] and in assay [18] was “inactive” throughout. Moreover, the max response in assay [13] is 7.39% (inactive) and 2.23% (inactive).
In the case of `O=C(O)c1ccc(S(=O)(=O)N(Cl)Cl)cc1`, the molecule was classed as inactive in [1], in assay [2], in [3], in [4], in assay [9] and in assay [15]. The outcome in assay [16] and in assay [19] was inactive. For the same molecule, the Potency entry in assay [6], in assay [10], in assay [12], in [14], in assay [17] and in [18] was “inactive” each time. For the same molecule, the Potency in [7] was 49.3 µM (active) and inactive; in [11], 49.3 µM (active) and inactive; in assay [13], 43.9 µM (active). Besides, the max response in [13] is 0.122% (inactive).
As for `CC(C)c1cccc(C(C)C)c1`, the result in assay [2], in assay [3], in assay [4], in [5], in assay [9] and in assay [15] was inactive. Further, the result in assay [16] and in assay [19] was inactive. Also, the Potency result in assay [6], in [7], in [10], in [11], in assay [12] and in assay [14] was “inactive” throughout. For the same molecule, the Potency result in assay [17] and in assay [18] was “inactive” in each case. In addition, the max response in assay [13] is 2.88% (inactive) and 7.17% (inactive).
Take `C=CCc1ccc(OC)c(OC)c1`: the molecule was called inactive in assay [1], in assay [2], in [3], in assay [4], in [8] and in assay [9]. In addition, the molecule was classed as inactive in [15], in [16] and in assay [19]. In addition, the Potency entry in assay [6], in assay [10], in [11], in assay [12], in assay [14] and in [17] was “inactive” throughout. Further, in assay [18], the Potency result was “inactive”.
Consider `CCNc1ccccc1`, for which the result in assay [2], in [3], in [4], in assay [8], in assay [9] and in assay [15] was inactive. Moreover, the molecule was classed as inactive in assay [16] and in assay [19]. The Potency entry in [6], in assay [7], in assay [10], in assay [11], in assay [12] and in assay [14] was “inactive” in each case. For the same molecule, the Potency result in [17] and in [18] was “inactive” throughout.
Consider `O=S(=O)(O)c1ccc(N=Nc2c(O)ccc3cc(S(=O)(=O)O)ccc23)cc1`, for which the molecule was called inactive in [1], in [3], in assay [4], in assay [5], in assay [8] and in assay [15]. The outcome in [19] was inactive. Besides, the Potency result in [7], in assay [10], in assay [12], in assay [14], in [17] and in assay [18] was “inactive” each time. In [13], the max response is -20% (inactive).

The record behind these values is PubChem BioAssay (Tox21).
